Experimental data as given in PubChem BioAssay (NCI).
Compounds without any hit were thinned out: in the full panel of roughly 83,000, 20% have a hit.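 96-well plates, one dose, 48 hours. Percent growth reported; active if below 10.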 Values without a mark were called inactive. Calls of active or inactive are those of the source.

What was measured:
Test in all cases: NCI-60 one-dose screen, 48 h (100 = growth as untreated, 0 = no growth, -100 = all killed)
Settings in all cases: 10 µM unless noted
SR leukemia = system: SR leukemia
RPMI-8226 leukemia = system: RPMI-8226 leukemia
OVCAR-8 ovarian = system: OVCAR-8 ovarian
OVCAR-5 ovarian = system: OVCAR-5 ovarian
OVCAR-4 ovarian = system: OVCAR-4 ovarian
SK-OV-3 ovarian = system: SK-OV-3 ovarian
IGROV1 ovarian = system: IGROV1 ovarian
OVCAR-3 ovarian = system: OVCAR-3 ovarian
HS 578T breast = system: HS 578T breast
NCI/ADR-RES ovarian = system: NCI/ADR-RES ovarian
T-47D breast = system: T-47D breast
BT-549 breast = system: BT-549 breast
SW-620 colon = system: SW-620 colon
MCF7 breast = system: MCF7 breast
HCT-116 colon = system: HCT-116 colon
HCC-2998 colon = system: HCC-2998 colon
KM12 colon = system: KM12 colon
MDA-MB-435 melanoma = system: MDA-MB-435 melanoma

SMILES	growth (SR leukemia)	growth (RPMI-8226 leukemia)	growth (OVCAR-8 ovarian)	growth (OVCAR-5 ovarian)	growth (OVCAR-4 ovarian)	growth (SK-OV-3 ovarian)	growth (IGROV1 ovarian)	growth (OVCAR-3 ovarian)	growth (HS 578T breast)	growth (NCI/ADR-RES ovarian)	growth (T-47D breast)	growth (BT-549 breast)	growth (SW-620 colon)	growth (MCF7 breast)	growth (HCT-116 colon)	growth (HCC-2998 colon)	growth (KM12 colon)	growth (MDA-MB-435 melanoma)
Cc1ccc(-n2cc(/C=N/NC(=O)c3ccncc3)c(-c3ccc(S(C)(=O)=O)cc3)n2)cc1	63.5%	96.5%	98.7%	103%	102%	96.1%	77.8%	82.3%	90.3%	51.7%	93.1%	74.1%	64.6%	72.2%	61.1%	98.1%	58%	
Cn1cc(-c2nnc(N)nc2-c2c[nH]c3ccc(F)cc23)c2cc(F)ccc21	41.1%	65.6%	90.3%	109%	98.4%	88.4%	35.7%	78.6%	84.1%	86.7%	26.1%		59.8%	30.4%	62.1%	93.1%	74.5%	94.8%
CNC(=O)c1cc(-n2ccc3cc(NC(=O)Nc4ccc(N5CCOCC5)c(C(F)(F)F)c4)ccc32)ccn1	9.16% (active)	-26.7% (active)	60.6%	65.1%	40.6%	102%	32.3%	76.4%	32.2%	47.9%	47%		62.5%	35.3%	20.5%	87.4%	7.44% (active)	40.2%
CN1CCN(Cc2ccc(NC(=O)c3cncc(C#Cc4cnc5ccc(N6CCN(C)CC6)nn45)c3)cc2C(F)(F)F)CC1	-52.2% (active)	-13.9% (active)	-81.8% (active)	61.4%	10.9%	92%	-37.2% (active)	-76.9% (active)	-23.1% (active)	-31.3% (active)	110%		-74.9% (active)	-76.2% (active)	-20.1% (active)	54.8%		-87.5% (active)
C#C[C@]1(O)CC[C@H]2[C@@H]3CC=C4c5sc(-c6cccc(O)c6)nc5CC[C@]4(C)[C@H]3CC[C@@]21C	4.31% (active)	-33% (active)	9.55% (active)	-35% (active)	-47.4% (active)	-18.2% (active)	-3.36% (active)	-65.3% (active)	-37.7% (active)	-12.5% (active)	1.25% (active)	-22.8% (active)	-52.8% (active)	-28% (active)	-37.6% (active)	-24.8% (active)	-28.9% (active)	
COc1cc(-c2nn(C(C)(C)C)cc2-c2ccnc(NCCCNS(=O)(=O)c3ccc(Cl)cc3)n2)ccc1Cl	37.7%	66.1%	73.3%	79.5%	39.2%	93.9%	50.8%	73.5%	70.5%	67%	64.2%		91.1%	52.2%	39%			72.2%
COc1cc2c(cc1OC)C(Sc1ccc(C)cc1)c1c(nc(N)c(C#N)c1N)O2 (centres undefined)	-4.56% (active)	-19.2% (active)	3.56% (active)	-78.8% (active)	-59.2% (active)	-70.9% (active)	-72.8% (active)	-80.7% (active)	-6.15% (active)	-32.1% (active)	-28.9% (active)		-36.6% (active)	-66.9% (active)	-69.6% (active)	-85.2% (active)	-52.5% (active)	-31.3% (active)
O=C1[C@@H]2Cc3c([nH]c4ccccc34)[C@H](c3c(Cl)cccc3Cl)N2C(=O)CN1C1CCN(CC2CCCCC2)CC1	-0.527% (active)	38.4%	88.1%	93.4%	90.2%	123%	58.4%	20.3%	18.7%	74.9%	61%	63.2%	10.2%	18.4%	4.3% (active)	73.4%	68.7%	
CC1(C)[C@@H](O)CC[C@]2(C)[C@H]3CC[C@@H]4[C@H]5[C@H](C(=O)/C=C\c6ccc([N+](=O)[O-])cc6)CC[C@]5(O)CC[C@@]4(C)[C@]3(C)CC[C@@H]12	1.04% (active)	11.7%	76.8%	92%	41.1%	107%	56.6%	43.2%	59.9%	64%	57.7%		30.2%	38.7%	4.14% (active)	77.2%	53.3%	36.1%
O=C(O)c1cn(C2CC2)c2cc(N3CCN(C(=O)CN4C(=O)CSC4=O)CC3)c(F)cc2c1=O	99.3%	126%	105%	99%	86.4%	113%	82.6%	108%	97.7%	108%	106%		100%	98.8%	98.8%	115%	101%	98.6%
N#Cc1c(-c2cccs2)cc(-c2cnccn2)nc1SCC(=O)c1ccc(F)cc1	81.3%	97.7%	99.5%	88%	76%	104%	78.1%	118%	94.2%	96.4%	106%		96.7%	85.7%	96.6%	117%	99%	93.3%
CCCCCc1ccc(S(=O)(=O)Nc2cc(-c3csc(NC(=O)CN4CCN(CCO)CC4)n3)ccc2OC)cc1	-13.2% (active)	-16.9% (active)	82.1%	86.1%	72.5%	78%	48.9%	13.3%		88.4%	26.8%	88.7%	1.64% (active)	6.28% (active)	-13.2% (active)	-23.4% (active)	61.2%	-48.6% (active)
CCN(CC)c1ccc2c(c1)Oc1nc(N)c(C#N)c(N)c1C2Sc1ccc(C)cc1 (centres undefined)	-22% (active)	-22.9% (active)	-57.9% (active)	-88.6% (active)	-96.7% (active)	-89.3% (active)	-87.4% (active)	-54% (active)		-17.9% (active)	-41.8% (active)	58.8%	-62.5% (active)	-70.7% (active)	-80.2% (active)	-90.2% (active)	-48.8% (active)	-95.5% (active)
O=C(Cn1cc[n+](CC(=O)c2ccc(-c3ccccc3)cc2)c1)Nc1cccc2cccnc12	53.9%	33.5%	76.6%	90.6%	32.9%	80%	27.3%	50.1%	75.8%	97.9%	40.4%		85%	51.4%	72.4%	51.7%	31.6%	79.3%
O=C(CN1CCN(c2cc(=O)n(-c3ccccc3)c3ccccc23)CC1)Nc1nc(-c2ccc(Cl)cc2)cs1	56.8%	36.7%	59.4%	93.1%	19.7%	71.4%	65.5%	67.1%	92.8%	54.9%	24.3%		74.3%	20.1%	35.8%	92.4%	64.7%	49.8%
C[C@@H](Nc1c(C#N)cnc2ccc(-c3cnc(Cl)c(NS(C)(=O)=O)c3)cc12)c1ccccc1	-14.1% (active)	-34.9% (active)	16.3%	4.76% (active)	0.536% (active)	-7.04% (active)	-30.4% (active)	4.33% (active)	-15.9% (active)	31.5%	0.239% (active)		9.39% (active)	6.51% (active)	4.05% (active)	16.7%	15.1%	8.87% (active)
